Screening results as filed in PubChem BioAssay.
Compounds with a hit are over-represented: about 1.2% of the library has one in this group of screens.
EPAC1 antag = EPAC1 (human) antagonism | O95398 | EPAC1 GEF assay, Rap1b-BODIPY-GDP exchange fluorescence | Potency, µM (top dose mostly 115 µM), actives largely listed as inhibitors | 0.14% of 360,000 active; also: nearly all actives have a fitted effect of over 50% in size
VDR inhibitor = inhibitors of human vitamin D receptor; VDR-SRC2-3 peptide fluorescence polarization, 2 h; P11473; AID 504847; Potency, µM, hits mostly inhibitors; 0.93% of 400,000 active
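Inhibition of the VDR/SRC2-3 peptide interaction is quantified by fluorescence polarization. Compounds (23 nl, pintool) incubate with the reagents for 2 hours at ambient room temperature.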
EPAC2 antagonist = antagonists of human EPAC2. 0.18% of 360,000 active. EPAC2 GEF exchange of Rap1B-BODIPY-GDP, fluorescence. Q8WZA2. AID 720708. Potency, µM (doses to about 114 µM), usual class: inhibitors; also: nearly all actives have a fitted effect of over 45% in size
Target sequence (Q8WZA2 whole entry, looked up): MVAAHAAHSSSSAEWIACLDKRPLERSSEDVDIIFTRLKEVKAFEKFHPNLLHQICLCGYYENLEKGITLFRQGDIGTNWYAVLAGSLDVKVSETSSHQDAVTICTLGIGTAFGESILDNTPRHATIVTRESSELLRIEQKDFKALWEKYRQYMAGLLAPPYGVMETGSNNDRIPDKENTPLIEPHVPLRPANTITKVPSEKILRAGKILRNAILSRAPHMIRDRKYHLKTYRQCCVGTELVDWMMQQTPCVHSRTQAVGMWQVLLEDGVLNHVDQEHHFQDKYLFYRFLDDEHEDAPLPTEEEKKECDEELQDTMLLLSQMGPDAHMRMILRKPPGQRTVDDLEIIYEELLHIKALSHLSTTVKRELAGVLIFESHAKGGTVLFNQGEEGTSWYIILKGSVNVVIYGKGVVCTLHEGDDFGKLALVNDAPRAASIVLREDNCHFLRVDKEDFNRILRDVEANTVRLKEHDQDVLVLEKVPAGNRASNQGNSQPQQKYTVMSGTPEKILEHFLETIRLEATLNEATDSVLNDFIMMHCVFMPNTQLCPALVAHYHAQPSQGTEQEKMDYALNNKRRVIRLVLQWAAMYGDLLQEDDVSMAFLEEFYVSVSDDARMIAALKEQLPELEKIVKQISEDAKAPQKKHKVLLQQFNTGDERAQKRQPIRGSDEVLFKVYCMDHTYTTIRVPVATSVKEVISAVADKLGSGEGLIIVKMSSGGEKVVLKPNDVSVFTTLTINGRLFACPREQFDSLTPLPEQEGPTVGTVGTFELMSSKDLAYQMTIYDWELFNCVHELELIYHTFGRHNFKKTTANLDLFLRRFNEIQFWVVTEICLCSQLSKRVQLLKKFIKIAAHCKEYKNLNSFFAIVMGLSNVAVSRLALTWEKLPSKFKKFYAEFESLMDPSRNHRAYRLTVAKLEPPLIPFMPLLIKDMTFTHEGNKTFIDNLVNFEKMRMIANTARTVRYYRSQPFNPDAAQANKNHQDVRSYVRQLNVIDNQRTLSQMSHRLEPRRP
EPAC2 agonist = agonists of human EPAC2 (RAPGEF4); Q8WZA2; EPAC2 activation, biochemical qHTS; response scale: 100% = 6.5 mM cAMP response; Potency, µM (series often up to 154 µM), usual class: activators; 0.079% of 360,000 active; AID 720711; also: nearly all actives have a fitted effect of over 50% in size
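In this primary screen, activation is scored as increased exchange of BODIPY-GDP from Rap1B by 100 nM EPAC2, with 50 uM GDP as competitor. Signal is normalized to the 6.5 mM cAMP agonist control.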
USP1 inh = blocks the human USP1/UAF1 deubiquitinase complex; O94782; recombinant USP1/UAF1, Ub-Rhodamine cleavage fluorescence; Potency, µM (top dose mostly 57.1 µM), most hits filed as inhibitors; 0.23% of 390,000 active; AID 743255; also: nearly all actives have a fitted effect of over 60% in size
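1 nM enzyme complex + cpd, 15 min RT; start with Ub-Rho 150nM final; kinetic fluorescence ex 480/em 540, 6 reads q60 s. Buffer 50mM HEPES pH 7.8, 0.5mM EDTA, 0.1 mg/ml BSA, 1mM TCEP, 0.01% Tween-20.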
EPAC1 agonist = activates human EPAC1 exchange factor; Potency, µM (series often up to 154 µM), most hits filed as activators; AID 720707; EPAC1 agonist qHTS, biochemical assay; response scale: 100% = response to 6.5 mM cAMP; O95398; 0.073% of 360,000 active; also: nearly all actives have a fitted effect of over 60% in size
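Compounds were pinned as a concentration titration into mixtures of EPAC1 (100 nM), BODIPY-GDP-loaded Rap1B (250 nM) and GDP (50 uM). After 5 min at room temperature, fluorescence was followed for 30 min; activity was scaled to 6.5 mM cAMP.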
A number is an active result; . = inactive; ? = inconclusive; / = no result shown; ! = a repeat was not active. Calls follow the shape of the dose curve; as a rule, active = well fitted curve in the direction sought with a large enough effect; inconclusive = small, poorly fitted or top-dose-only effect, or another doubt; inactive = no such curve, though single readings can be large; an effect the other way counts as inactive or inconclusive.

SMILES | EPAC1 antag | VDR inhibitor | EPAC2 antagonist | EPAC2 agonist | USP1 inh | EPAC1 agonist
CC(=O)N1CCC2(CCCN(C(=O)Nc3cccc(C#N)c3)C2)CC1 | / | . | / | / | / | /
Clc1ccc(Cn2cc3c(n2)-c2cc4ccccc4n2C3)cc1 | / | . | / | / | / | /
N[C@@H](CSS(=O)(=O)O)C(=O)O | / | 10µM! | / | / | / | /
COC(=O)CSC1=C(C#N)C(=O)NC2(CCCCC2)S1 | . | ? | . | . | . | .
COc1cccc(C2C(C(=O)Nc3ccccc3OC)=C(C)Nc3nc4ccccc4n32)c1 (stereo unspecified) | / | . | / | / | ? | /
Cn1cc(C2=C(c3ccc(Cl)cc3Cl)C(=O)NC2=O)c2ccccc21 | ? | . | . | 100µM | . | .
CCCC[C@@H](C=O)NC(=O)[C@H](CC(C)C)NC(=O)OCc1ccccc1 | / | 35.5µM | / | / | / | /
COc1cccc(/C=C2\SC(=S)NC2=O)c1OS(=O)(=O)c1ccc(NC(C)=O)cc1 | 79µM | . | . | . | . | .
COc1cc(NC(=O)O[C@@H]2C(=O)c3cc(Br)ccc3O[C@H]2c2ccc3c(c2)OCO3)cc(OC)c1OC | / | . | / | / | / | /
O=[N+]([O-])c1ccc(S(=O)(=O)NN=Cc2ccc(Cl)c(Cl)c2)cc1 | . | 50µM | . | . | . | .
O=[N+]([O-])c1ccc(S(=O)(=O)N2CCSC2c2ccco2)cc1 (stereo unspecified) | . | 79.4µM | . | . | . | .
CSCC[C@H](NC(=O)[C@H](CCCN=C(N)N)NC(=O)[C@@H]1CCCN1C(=O)[C@H](Cc1ccccc1)NC(=O)[C@H](C)NC(=O)[C@H](CC(C)C)NC(=O)[C@H](Cc1ccc(O)cc1)NC(=O)[C@H](CC(N)=O)NC(=O)[C@@H](N)CCSC)C(N)=O | / | . | / | / | / | /
CC(C)CCn1c(Oc2ccccc2Cl)nc2c1c(=O)n(C)c(=O)n2C | . | . | 31.6µM | . | . | .
CC(=O)N1CCC2(CC1)CN(C(c1ccccc1)c1ccccc1)C2 | / | . | / | / | / | /
OCC1=C[C@@H](O)[C@@H]2C=CO[C@@H](OC3O[C@H](CO)[C@@H](O)[C@H](O)[C@H]3O)[C@H]12 (stereo partly specified) | / | . | / | / | / | /
O=C1NC(=S)NC1=Cc1ccco1 | . | 28µM | . | . | ? | .
CC1(C)SC2[C@@H](N=CN3CCCCCC3)C(=O)N2[C@H]1C(=O)O (stereo partly specified) | / | . | / | / | / | /
c1ccc2c(c1)OCCc1c-2[nH]c2ccccc12 | . | . | . | . | . | .
CCOC(=O)C(C(=O)OCC)C(C(=O)OCC)N1CCOCC1 (stereo unspecified) | . | 39.8µM | . | . | . | .
Cc1ccc(S(=O)(=O)N2[C@@H](c3ccc(C(C)(C)C)cc3)C(C(=O)O)=CC[C@H]2c2cccs2)cc1 | . | . | 32µM | . | . | .
COC(=O)[C@H]1[C@@H]2C[C@H]3c4[nH]c5ccccc5c4CCN3C[C@@H]2CC[C@@H]1O | / | . | / | / | / | /
CCOC(=O)C1=C(c2ccccc2)N=c2s/c(=C\c3ccc(O)cc3)c(=O)n2C1c1cccs1 (stereo unspecified) | . | . | . | . | 28µM | .
O=[N+]([O-])c1ccc(NN=Cc2cccc([N+](=O)[O-])c2)cc1 | . | . | . | . | . | .
Cn1c(-c2ccccc2)c(C(=O)CC#N)c2ccccc21 | . | . | . | . | . | .
Cc1ccc(S(=O)(=O)ON2C(=O)c3ccccc3C2=O)c(C)c1 | . | 18µM | . | . | . | .
SMILES | EPAC1 antag | VDR inhibitor | EPAC2 antagonist | EPAC2 agonist | USP1 inh | EPAC1 agonist
COC1=CC(=O)C(O)=C/C1=C\C=C\c1ccccc1 | / | 2.82µM | / | / | / | /
CC(=O)c1cc(-c2ccccc2)n(CC(=O)NCc2ccccc2C)c1C | / | . | / | / | . | /
CCOC(=O)c1c(N)sc(-c2ccccc2)c1C | . | . | . | . | . | ?
O=C(NCC1CCCO1)c1c[nH]c2ccc(S(=O)(=O)Nc3cccc(C(F)(F)F)c3)cc2c1=O (stereo unspecified) | / | . | / | / | . | /
COC(=O)COc1ccc(-c2nccc(-c3ccc(Br)cc3)n2)cc1 | . | 28.2µM | . | . | . | .
COC(=O)C1=C(C)Nc2ccc(C)cc2S1 | . | 70.8µM | . | . | . | .
Nc1ccc2c(c1)C(=O)N(c1ccc3ccccc3c1)C2=O | / | . | / | / | / | /
COc1cc(CCc2ccccc2)c(C(=O)O)c(O)c1CC=C(C)C | ? | . | 35µM | . | . | .
O=C(NC1CCCC1)c1ccc2c(=O)n(Cc3ccccc3)c(SCc3cccc([N+](=O)[O-])c3)nc2c1 | / | . | / | / | . | /
CN1C/C(=C\c2ccc(N3CCOCC3)cc2)C(=O)/C(=C/c2ccc(N3CCOCC3)cc2)C1 | . | ? | . | ? | ? | .
O=C(CN1C(=O)N/C(=C\c2ccccc2OCc2ccc(C(=O)O)cc2)C1=O)Nc1ccccc1F | 35µM | . | . | . | ? | .
c1ccc(CN(Cc2ccco2)C(c2ccncc2)c2nnnn2C2CCCC2)cc1 (stereo unspecified) | . | 28µM | . | . | ? | .
Cc1ccc(S(=O)(=O)c2c(N)n(CCCN(C)C)c3nc4ccccc4nc23)cc1 | . | . | . | . | . | .
O=C(CCNS(=O)(=O)c1ccc2c(c1)CCN2C(=O)C1CC1)N1CCN(c2ccc(F)cc2)CC1 | / | . | / | / | ? | /
Cc1cccc(Oc2nc3ccccn3c(=O)c2/C=C(\C#N)C(=O)NC2CCS(=O)(=O)C2)c1 (stereo unspecified) | . | ? | . | . | . | .
COc1cc(N2C(=O)C=CC2=O)ccc1N1C(=O)C=CC1=O | . | ? | . | . | . | .
N=C(N)c1ccc(N)cc1 | . | . | . | . | . | .
COCCn1c(=O)sc2ccccc2c1=O | . | 16µM | . | . | . | .
COc1cc(/C=C/C(O)=C/C(=O)/C=C/c2ccc(O)cc2)ccc1O | . | . | . | . | 28.2µM | .
COc1ccc(CN2C(=O)N(c3ccccc3)C(=O)C2c2ccccc2)cc1COc1ccc(NC(C)=O)cc1 (stereo unspecified) | / | . | / | / | / | /
